PubChem BioAssay (NCI)
This is part of a sample that, as a whole, favours compounds with a hit. Of some 83,000 tested, about 20% had one in any assay.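 Method: cells in 96-well plates; compound added at one concentration; 48 h incubation; percent growth measured; values under 10 scored active.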 The source made the active and inactive calls.

Each molecule was assayed on M14 melanoma (assay: NCI-60 one-dose screen, 48 h (100 = growth as untreated, 0 = no growth, -100 = all killed)). Details: 10 µM.

SMILES	growth
Cc1ccc(-n2nnc3c(sc4ccccc43)c2=O)cc1	83.1% (inactive)
Nc1ccn([C@@H]2O[C@H](COP(=O)(O)O[C@@H]3C[C@H](n4cc(F)c(=O)[nH]c4=O)O[C@@H]3COP(=O)(O)O[C@@H]3C[C@H](n4cc(F)c(=O)[nH]c4=O)O[C@@H]3COP(=O)(O)O[C@@H]3C[C@H](n4cc(F)c(=O)[nH]c4=O)O[C@@H]3COP(=O)(O)O[C@@H]3C[C@H](n4cc(F)c(=O)[nH]c4=O)O[C@@H]3COP(=O)(O)O[C@@H]3C[C@H](n4cc(F)c(=O)[nH]c4=O)O[C@@H]3COP(=O)(O)O[C@@H]3C[C@H](n4cc(F)c(=O)[nH]c4=O)O[C@@H]3COP(=O)(O)O[C@@H]3C[C@H](n4cc(F)c(=O)[nH]c4=O)O[C@@H]3COP(=O)(O)O[C@@H]3C[C@H](n4cc(F)c(=O)[nH]c4=O)O[C@@H]3COP(=O)(O)O[C@@H]3C[C@H](n4cc(F)c(=O)[nH]c4=O)O[C@@H]3COP(=O)(O)O[C@@H]3C[C@H](n4cc(F)c(=O)[nH]c4=O)O[C@@H]3COP(=O)(O)OCCOCCOCCOCCOCCOCCO)[C@H](O)C2O)c(=O)n1 (stereo not given in full)	9.25% (active)
COc1ccc(-c2nnc(COc3ccc(NC(=O)Nc4cccc(C(F)(F)F)c4)cc3F)o2)cc1	60.8% (inactive)
Fc1ccc(Nc2ccnc(N3CCN(c4ccnc5cc(Cl)ccc45)CC3)n2)cc1	43.4% (inactive)
CCOC(=O)c1cc(-c2ccccc2)nc(N)n1	108% (inactive)
CC1(CO)CCCC12OCCO2 (stereo not given)	106% (inactive)
CCc1c(C)[nH]c(=O)c(C(N)=O)c1C#N	97.5% (inactive)
CCOc1ccc2c(c1)CC[C@@H]1[C@@H]2CC[C@]2(C)[C@@H](O)[C@@H](O)C[C@@H]12	108% (inactive)
COc1ccc(OC)c([N+](=O)[O-])c1C=O	108% (inactive)
CCOC(=O)Nc1ccc2c(c1)C(=O)N(CC)c1ccccc1O2	11.1% (inactive)
Cc1ccc(C)c2c1sc1nc3n[nH]c(N)c3c(=N)n12	108% (inactive)
c1ccc(CC(NCCNC(Cc2ccccc2)c2ccccc2)c2ccccc2)cc1 (stereo not given)	2.08% (active)
Cc1ccc2nc(-c3ccc(OCC(=O)N=Nc4c(O)[nH]c5ccccc45)cc3)[nH]c2c1	77.3% (inactive)
COc1ccc2c(=O)cc(C(Cl)(Cl)Cl)oc2c1	-67.1% (active)
c1ccc(OCCC[P+](c2ccccc2)(c2ccccc2)c2ccccc2)cc1	14.1% (inactive)
COc1cc(CSc2nc3ccc(C)cc3c(=O)n2Cc2ccccc2)cc(OC)c1OC	35.6% (inactive)
C[N+]1=C(/C=C/c2ccc(I)cc2)C(C)(C)c2ccccc21	91% (inactive)
COc1ccccc1S(=O)(=O)Nc1ccc2c(c1)CN(C)C(=O)N2	47.8% (inactive)
CCC(O)c1ccc(Br)cc1NC(=O)c1cccc(Cl)c1 (stereo not given)	0.116% (active)
CCCCn1c(=O)[nH]c(N)c(C(c2ccc(Cl)cc2)c2c(N)[nH]c(=O)n(CCCC)c2=O)c1=O	35% (inactive)
COc1ccc(C(=O)/C=C/c2cc(-c3ccc4c(c3)OCO4)n[nH]2)cc1OC	91.6% (inactive)
COc1ccc2oc(=O)cc(C(c3ccc[nH]3)c3ccc[nH]3)c2c1	8.91% (active)

What follows are molecules tested on HCT-15 colon in the same assay as above. Details: 10 µM.

SMILES	growth
CCCCCCCCCCCC(=O)NCCCN(C)C	93.8% (inactive)
Nc1ccc(C2=CC(c3ccc(Cl)cc3)N3C=CSC3=N2)cc1 (stereo not given)	-57.7% (active)
CC(=O)n1nc(C(=O)OC(C)(C)C)c2cc(F)c(F)cc21	101% (inactive)
COC(=O)c1c(C)nc(Nc2nc3ccccc3s2)nc1-c1ccc(Cl)cc1Cl	92.2% (inactive)
O=C(O)CCCCSCCCCC(=O)O	106% (inactive)
COc1cc(-c2nc3ccc(C)cc3[nH]2)ccc1OCC(=O)N=Nc1c(O)[nH]c2ccccc12	52.7% (inactive)
CC1=CSC2=NC(c3ccc(Cl)c(Cl)c3)=CC(c3ccc(Cl)cc3)N12 (stereo not given)	66.9% (inactive)
COc1ccc(Nc2ccnc(N3CCN(c4ccnc5cc(Cl)ccc45)CC3)n2)cc1	7.35% (active)
Cn1cnc([N+](=O)[O-])c1/C=C1\Oc2ccc(Cl)cc2C1=O	78.4% (inactive)
CCOC(=O)Cn1nnc(-c2ccc(OCc3ccccc3F)cc2)n1	88.5% (inactive)
COc1ccc(/C(CS(=O)(=O)c2ccccc2)=N\O)cc1	99.4% (inactive)
COc1ccc(S(=O)(=O)Nc2cc(/C=C\c3cc(OC)c(OC)c(OC)c3)ccc2OC)cc1	7.86% (active)
COc1ccc2nc(C)cc(Nc3ccc(Cl)cc3)c2c1	99.1% (inactive)
COc1cc(-c2nc3ccc(C)cc3[nH]2)ccc1OCc1nnc(-c2ccc(CC(C)C)cc2)o1	73.8% (inactive)
Cc1noc(C)c1-c1ccc2nc(NC(=O)[C@H]3CCN(C#N)C3)cn2c1	84.4% (inactive)
COc1ccc(COC(=O)CC(C)C)cc1	105% (inactive)
Cc1ccc(-n2nnc3c(sc4ccccc43)c2=O)cc1	89.3% (inactive)
Nc1ccn([C@@H]2O[C@H](COP(=O)(O)O[C@@H]3C[C@H](n4cc(F)c(=O)[nH]c4=O)O[C@@H]3COP(=O)(O)O[C@@H]3C[C@H](n4cc(F)c(=O)[nH]c4=O)O[C@@H]3COP(=O)(O)O[C@@H]3C[C@H](n4cc(F)c(=O)[nH]c4=O)O[C@@H]3COP(=O)(O)O[C@@H]3C[C@H](n4cc(F)c(=O)[nH]c4=O)O[C@@H]3COP(=O)(O)O[C@@H]3C[C@H](n4cc(F)c(=O)[nH]c4=O)O[C@@H]3COP(=O)(O)O[C@@H]3C[C@H](n4cc(F)c(=O)[nH]c4=O)O[C@@H]3COP(=O)(O)O[C@@H]3C[C@H](n4cc(F)c(=O)[nH]c4=O)O[C@@H]3COP(=O)(O)O[C@@H]3C[C@H](n4cc(F)c(=O)[nH]c4=O)O[C@@H]3COP(=O)(O)O[C@@H]3C[C@H](n4cc(F)c(=O)[nH]c4=O)O[C@@H]3COP(=O)(O)O[C@@H]3C[C@H](n4cc(F)c(=O)[nH]c4=O)O[C@@H]3COP(=O)(O)OCCOCCOCCOCCOCCOCCO)[C@H](O)C2O)c(=O)n1 (stereo not given in full)	44.6% (inactive)
COc1ccc(-c2nnc(COc3ccc(NC(=O)Nc4cccc(C(F)(F)F)c4)cc3F)o2)cc1	46.1% (inactive)

SMILES	growth
Fc1ccc(Nc2ccnc(N3CCN(c4ccnc5cc(Cl)ccc45)CC3)n2)cc1	38.4% (inactive)
CCOC(=O)c1cc(-c2ccccc2)nc(N)n1	94.9% (inactive)
CC1(CO)CCCC12OCCO2 (stereo not given)	101% (inactive)
CCc1c(C)[nH]c(=O)c(C(N)=O)c1C#N	95.4% (inactive)
CCOc1ccc2c(c1)CC[C@@H]1[C@@H]2CC[C@]2(C)[C@@H](O)[C@@H](O)C[C@@H]12	95% (inactive)
COc1ccc(OC)c([N+](=O)[O-])c1C=O	104% (inactive)
CCOC(=O)Nc1ccc2c(c1)C(=O)N(CC)c1ccccc1O2	14.4% (inactive)
Cc1ccc(C)c2c1sc1nc3n[nH]c(N)c3c(=N)n12	102% (inactive)
c1ccc(CC(NCCNC(Cc2ccccc2)c2ccccc2)c2ccccc2)cc1 (stereo not given)	15.5% (inactive)
Cc1ccc2nc(-c3ccc(OCC(=O)N=Nc4c(O)[nH]c5ccccc45)cc3)[nH]c2c1	86.3% (inactive)
COc1ccc2c(=O)cc(C(Cl)(Cl)Cl)oc2c1	5.59% (active)
c1ccc(OCCC[P+](c2ccccc2)(c2ccccc2)c2ccccc2)cc1	84.7% (inactive)
COc1cc(CSc2nc3ccc(C)cc3c(=O)n2Cc2ccccc2)cc(OC)c1OC	29.2% (inactive)
C[N+]1=C(/C=C/c2ccc(I)cc2)C(C)(C)c2ccccc21	86.6% (inactive)
COc1ccccc1S(=O)(=O)Nc1ccc2c(c1)CN(C)C(=O)N2	40.8% (inactive)
CCC(O)c1ccc(Br)cc1NC(=O)c1cccc(Cl)c1 (stereo not given)	28.5% (inactive)
CCCCn1c(=O)[nH]c(N)c(C(c2ccc(Cl)cc2)c2c(N)[nH]c(=O)n(CCCC)c2=O)c1=O	76.9% (inactive)
COc1ccc(C(=O)/C=C/c2cc(-c3ccc4c(c3)OCO4)n[nH]2)cc1OC	52.1% (inactive)
COc1ccc2oc(=O)cc(C(c3ccc[nH]3)c3ccc[nH]3)c2c1	9.01% (active)
